Compound activity from PubChem.
PAFAH1B3 FP inh: PAFAH1B3 enzyme inhibitors, primary screen, biochemical, fluorescence polarization, human. AID 492972, 2010. recombinant PAFAH1B3, FP-rhodamine probe. inhibition, % at 3.39 µM. Platelet-activating factor acetylhydrolase IB subunit alpha1 (Homo sapiens), Q15102. actives 0.28% (n = 340,000);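 active = inhibition above the screen-wide average of all tested compounds plus 3 SD, cut at about 25% in these data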;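 also: 0% = enzyme with DMSO only and 100% = wells lacking PAFAH1B3 protein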
Target sequence (Q15102 whole entry, looked up): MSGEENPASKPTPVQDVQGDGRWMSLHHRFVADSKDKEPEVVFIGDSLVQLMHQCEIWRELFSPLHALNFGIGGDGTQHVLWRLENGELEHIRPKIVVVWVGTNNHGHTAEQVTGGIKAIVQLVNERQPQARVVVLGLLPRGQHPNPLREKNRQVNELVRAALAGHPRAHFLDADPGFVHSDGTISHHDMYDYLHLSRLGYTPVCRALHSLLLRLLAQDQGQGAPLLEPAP
pPAFAH inh: pPAFAH enzyme inhibitors, primary screen, biochemical, fluorescence polarization, human | Platelet-activating factor acetylhydrolase (Homo sapiens), Q13093 | recombinant pPAFAH, FP-rhodamine probe fluorescence polarization | inhibition, % at 3.39 µM | actives 1.5% (n = 330,000);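 active = inhibition above the mean inhibition across the screen plus 3 SD, cut at about 25% in these data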;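 also: inhibitors block binding of the rhodamine activity-based probe so polarization drops; 0% = enzyme with DMSO and 100% = wells lacking pPAFAH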
Fam108B inh: mouse Fam108B serine hydrolase inhibitors, primary screen, counter-screen for RBBP9 inhibitor project, biochemical, fluorescence polarization. recombinant Fam108B, FP-Rh probe fluorescence polarization. inhibition, % at 9.51 µM. actives 0.33% (n = 300,000). AID 1947, 2009;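 active = inhibition above the screen mean inhibition plus 3 SD, computed separately per campaign, cut at about 18% in these data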;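 also: inhibitors lower polarization as less probe binds the enzyme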
PME-1 inh: PME-1 inhibitors via competitive probe labeling, primary screen, biochemical, fluorescence polarization, FP-Rh probe, HTS; Protein phosphatase methylesterase 1 (Homo sapiens), Q9Y570; recombinant PME-1; inhibition, % at 5.9 µM; actives 0.53% (n = 320,000);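 active = inhibition above the campaign mean of all compounds plus 3 SD, cut at about 26% in these data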;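 also: competitive labeling of PME-1 active site by serine hydrolase directed probe; 0% = PME-1 with DMSO and 100% = wells lacking PME-1 enzyme; inhibitors block probe labeling so polarization falls and inhibition rises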
PAFAH1B2 inh: PAFAH1B2 enzyme inhibitors, primary screen, biochemical, fluorescence polarization, human; actives 1.2% (n = 340,000); Platelet-activating factor acetylhydrolase IB subunit alpha2 (Homo sapiens), P68402; AID 492953, 2010; inhibition, % at 3.39 µM; recombinant PAFAH1B2, FP-rhodamine activity probe;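 active = inhibition above the mean of all tested compounds plus 3 SD, cut at about 24% in these data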;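 also: 0% = enzyme with DMSO and 100% = wells lacking PAFAH1B2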
Target sequence (P68402 whole entry, looked up): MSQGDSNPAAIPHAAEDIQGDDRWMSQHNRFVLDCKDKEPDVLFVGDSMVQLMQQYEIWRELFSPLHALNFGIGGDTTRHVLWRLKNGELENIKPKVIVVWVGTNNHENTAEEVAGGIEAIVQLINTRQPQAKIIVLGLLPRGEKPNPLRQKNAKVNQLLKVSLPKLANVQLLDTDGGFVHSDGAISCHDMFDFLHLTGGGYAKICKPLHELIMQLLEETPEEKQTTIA
PAFAH2 FP inh: PAFAH2 enzyme inhibitors, primary screen, biochemical, fluorescence polarization, human. AID 492956, 2010. recombinant PAFAH2, FP-rhodamine activity probe. inhibition, % at 3.39 µM. actives 0.99% (n = 340,000). Platelet-activating factor acetylhydrolase 2, cytoplasmic (Homo sapiens), Q99487;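 active = inhibition above the mean over all tested compounds plus 3 SD, cut at about 30% in these data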;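 also: inhibitors block probe labeling of enzyme so polarization drops; 0% = enzyme with DMSO and 100% = wells lacking PAFAH2 protein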
pPAFAH confirm: pPAFAH (PLA2G7) enzyme inhibitors, confirmation, biochemical, fluorescence polarization, human; shares compounds with pPAFAH inh; actives 72% (n = 2,300); recombinant pPAFAH, FP-Rh probe fluorescence polarization; inhibition, % at 3.39 µM; AID 463230, 2010;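 active = mean inhibition of the triplicate above the hit cutoff set for the earlier primary screen, cut at about 25% in these data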;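 also: 0% = enzyme with DMSO and 100% = wells lacking pPAFAH enzyme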
* = called active by the depositor. Only some compounds are listed: those with a hit (about 2.8% of all), similar ones and a draw of the others.

Screening N=C1c2c(cc(=O)n3c2[nH]c2ccccc23)CN1CCN1CCOCC1 returned PAFAH1B3 FP inh -1.9, pPAFAH inh 35.7*, Fam108B inh 2.6, PME-1 inh 24.9, PAFAH1B2 inh 3.5, PAFAH2 FP inh 3.9 and pPAFAH confirm 23.2.
Screening COc1ccc([N+](=O)[O-])cc1NC(=S)NC(C)=O returned PAFAH1B3 FP inh 8.5, pPAFAH inh 3.1, Fam108B inh 1.8, PME-1 inh 3.0, PAFAH1B2 inh 4.0 and PAFAH2 FP inh 7.3.
Cc1nnsc1C(=O)N/N=C/c1ccc2ccccc2c1O was read as PAFAH1B3 FP inh 13.1, pPAFAH inh 36.3*, Fam108B inh 6.2, PME-1 inh 6.2, PAFAH1B2 inh 11.0, PAFAH2 FP inh 8.3 and pPAFAH confirm 48.2*.
Screening CSc1nc(N)c2c(n1)N(C)C=NS2(=O)=O returned PAFAH1B3 FP inh 15.0, PAFAH1B2 inh 4.4 and PAFAH2 FP inh 5.6.
O=C1c2ccc(-c3ccc(F)cc3OCc3ccccc3)cc2S(=O)(=O)c2cccc(C(=O)N3CCN(c4ncc(Br)cn4)CC3)c21 was read as PAFAH1B3 FP inh -7.8, pPAFAH inh 42.8*, PAFAH1B2 inh -4.0, PAFAH2 FP inh -5.6 and pPAFAH confirm 32.4*.
O=C(O)c1ccc(N/N=C/c2ccc(-c3cccc(Cl)c3)o2)cc1 was read as PAFAH1B3 FP inh 17.9, pPAFAH inh 65.4*, Fam108B inh 17.4, PME-1 inh 23.6, PAFAH1B2 inh 4.8, PAFAH2 FP inh 15.6 and pPAFAH confirm 46.6*.
Screening CC(=O)C(C(C)=O)c1c(Cl)c(O)c(O)c2c(C(=O)c3ccccc3)coc12 returned PAFAH1B3 FP inh -9.4, pPAFAH inh 58.9*, Fam108B inh -0.3, PME-1 inh 7.4, PAFAH1B2 inh 0.3, PAFAH2 FP inh 9.7 and pPAFAH confirm 45.4*.
`O=C(O)c1ccc2nc(-c3ccccc3)c(-c3ccccc3)nc2c1` gave PAFAH1B3 FP inh -0.4, pPAFAH inh 6.3, Fam108B inh 0.3, PME-1 inh -0.7, PAFAH1B2 inh 22.0 and PAFAH2 FP inh -1.7.
Screening CSCCC(NC(=O)c1ccccc1Cl)C(=O)Nc1ccncc1 (centres undefined) returned PAFAH1B3 FP inh 3.4, PAFAH1B2 inh 1.1 and PAFAH2 FP inh 0.7.
For CCOc1ccc(-n2ccnc2)nn1 the results were PAFAH1B3 FP inh 6.4, pPAFAH inh 45.3*, Fam108B inh 0.7, PME-1 inh 1.0, PAFAH1B2 inh 0.8, PAFAH2 FP inh -7.6 and pPAFAH confirm 3.8.
O=C(NCc1ccco1)c1cccc2c1C(=O)c1ccc(/C=C/c3ccccc3)cc1S2(=O)=O was read as PAFAH1B3 FP inh 1.4, pPAFAH inh 38.9*, PAFAH1B2 inh 2.7, PAFAH2 FP inh 3.9 and pPAFAH confirm 31.5*.
For COc1ccc(NS(=O)(=O)c2cccc(NC(=O)c3ccc(Cl)nc3)c2)cc1 the results were PAFAH1B3 FP inh -10.0, pPAFAH inh 16.6, Fam108B inh -7.6, PME-1 inh -10.5, PAFAH1B2 inh 1.1 and PAFAH2 FP inh -10.9.
For O=C1c2ccc(Cl)cc2S(=O)(=O)c2cccc(C(=O)N3CCN(c4ccc(Cl)cn4)CC3)c21 the results were PAFAH1B3 FP inh 1.6, pPAFAH inh 8.0, PME-1 inh 7.6, PAFAH1B2 inh 3.6 and PAFAH2 FP inh 0.0.
`Cc1c(S(=O)(=O)N2CCN(c3ccc(F)cc3)CC2)c(=O)n(C)c(=O)n1C` gave PAFAH1B3 FP inh 2.2, pPAFAH inh -1.7, Fam108B inh 0.3, PME-1 inh 0.4, PAFAH1B2 inh 9.9 and PAFAH2 FP inh 1.0.
